# Laboratory results from PubChem BioAssay (EPA / NIEHS).
# Calls of active or inactive are those of the source. How the source made its calls: active means hit-call score of the fitted dose curve at least 0.9, where 1 is the maximum; inactive means score below 0.9.
# Assay: CCTE_Mundy_HCI_Cortical_Synap_Neur_Matur_NeuriteSpotCountPerNeuron: CCTE's Synaptogenesis and Neurite Maturation Assay in rat cortical cells for Neurite Spot Count per Neuron Count, Mundy Lab (AID 2284215)
# Method: CCTE_Mundy_HCI_Cortical_Synap&Neurite_Matur is a multiplexed, cell-based-readout assay that uses rat primary cortical cells with measurements taken at 288.33 hours after chemical dosing in a microplate: 96-well plate.CCTE_Mundy_HCI_Cortical_Synap_Neur_Matur_NeuriteSpotCountPerNeuron is one of eight components of the CCTE_Mundy_HCI_Cortical_Synap&Neurite_Matur assay. It measures synaptogenesis and neurite maturation related to number of neurite-associated synapses (synaptophysin puncta) per neuron using High Content Imaging of fluorescently labelled markers.[…] Using a type of morphology reporter, loss -of-signal activity can be used to understand developmental effects.
# Cells are plated onto 96 well plates and allowed 2 hr for attachment to the substrate. At days in vitro (DIV) 5, Cytosine Arabinoside (AraC) is added to arrest glial cell growth. Chemicals are dosed and a media change is performed at DIV 7 of differentiation and is continued through DIV 12 when the experiment is terminated. Cells are fixed with […] and Hoechst Dye. Cells are stained using Millipore Mouse anti-MAP2MAB3418 (1:800) and Millipore Rabbit anti-Synaptophysinsc-1750 (1:250) primary antibodies and Alexa Fluor-488 goat anti-mouse and AlexaFluor-546 goat anti-rabbit secondary antibodies to label neuronal cell nuclei, synapses and neurites. A Cellomics ArrayScan VTi HCS Reader is used for automated image acquisition and analysis of neurite outgrowth.
Structure (SMILES),outcome,AC50
Nc1cc(Cl)cc(C(=O)O)c1Cl,inactive,–
COC(=O)Nc1nc2ccccc2[nH]1,inactive,–
CNC(=O)Oc1cccc2c1OC(C)(C)C2,inactive,–
CC(C)(C)C(O)(CCc1ccc(Cl)cc1)Cn1cncn1 (configuration not stated),inactive,–
CCCCOC(=O)c1ccccc1C(=O)OCc1ccccc1,inactive,–
CN(C)[C@@H]1C(=O)C(C(N)=O)=C(O)[C@@]2(O)C(=O)C3=C(O)c4c(O)cccc4[C@@](C)(O)[C@H]3C[C@@H]12,inactive,–
ClC1=C(Cl)C2(Cl)C3C(Cl)C=CC3C1(Cl)C2(Cl)Cl (configuration not stated),–,10.5 µM (active)
CC(C)COC(=O)c1ccccc1C(=O)OCC(C)C,–,77.8 µM (active)
COP(=S)(OC)SCN1C(=O)c2ccccc2C1=O,inactive,–
OCCOCCO,inactive,–
[O-][Cl+]O,inactive,–
CCC[CH2][Sn]([Cl])([CH2]CCC)[CH2]CCC,–,0.037 µM (active)
